Records with an inconclusive call do not appear. More than one record can exist for a structure, and the calls need not agree. Activity calls are given as the source filed them. How the source made its calls, unless noted: active means hit-call score of the fitted dose curve at least 0.9, where 1 is the maximum; inconclusive means response in the unintended direction; inactive means score below 0.9.
Assays:
[1] = CEETOX_H295R_11DCORT: CeeTox H295R High-throughput Steroidogenesis Assay for 11-Deoxycortisol (11DCORT) (AID 2283432; active means hit-call score of the fitted dose curve at least 0.9, where 1 is the maximum; inactive means score below 0.9); conditions: actives raise or lower the signal
Outline: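 H295R cells prestimulated 48 h with 10 uM forskolin, then exposed 48 h to chemical in 0.1% DMSO. 11-Deoxycortisol in medium quantified by HPLC-MS/MS after MTBE extraction; bidirectional fit versus DMSO. MTT viability read in same wells.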

[2] = CEETOX_H295R_OHPREG: CeeTox H295R High-throughput Steroidogenesis Assay for OH-Pregnenolone (OHPREG) (AID 2283434; active means hit-call score of the fitted dose curve at least 0.9, where 1 is the maximum; inactive means score below 0.9); conditions: actives raise or lower the signal
Outline: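 Human adrenal H295R cells were prestimulated 48 h with 10 uM forskolin, then exposed 48 h to chemical in 0.1% DMSO. Medium 17alpha-hydroxypregnenolone was quantified by HPLC-MS/MS after MTBE extraction; bidirectional fitting versus DMSO baseline.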

[3] = CEETOX_H295R_ANDR: CeeTox H295R High-throughput Steroidogenesis Assay for Androstenedione (ANDR) (AID 2283436; active means hit-call score of the fitted dose curve at least 0.9, where 1 is the maximum; inactive means score below 0.9); conditions: actives raise or lower the signal
Outline: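 H295R human adrenal cells (passages ≤10) were exposed to test chemicals for 48 h; androstenedione in medium was MTBE-extracted and quantified by HPLC-MS/MS against a 7-point standard curve. Bidirectional fitting used DMSO as baseline.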

[4] = CEETOX_H295R_CORTIC: CeeTox H295R High-throughput Steroidogenesis Assay for Corticosterone (CORTIC) (AID 2283437; active means hit-call score of the fitted dose curve at least 0.9, where 1 is the maximum; inactive means score below 0.9;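 further: corticosterone secreted into medium quantified by mass spectrometry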); conditions: actives raise or lower the signal
Outline: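 H295R cells were prestimulated 48 h with 10 uM forskolin, then exposed 48 h to test chemical in 0.1% DMSO. Medium corticosterone was MTBE-extracted and quantified by HPLC-MS/MS; bidirectional fit versus DMSO baseline.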

[5] = CEETOX_H295R_CORTISOL: CeeTox H295R High-throughput Steroidogenesis Assay for Cortisol (AID 2283438; active means hit-call score of the fitted dose curve at least 0.9, where 1 is the maximum; inactive means score below 0.9;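 further: cortisol secreted into medium quantified by LC-MS/MS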); conditions: actives raise or lower the signal
Outline: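 Forskolin-primed H295R cells (10 uM, 48 h) treated 48 h with test chemical in 0.1% DMSO. Cortisol in medium quantified by MTBE extraction and HPLC-MS/MS; bidirectional fit vs DMSO, MTT viability in same wells.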

[6] = CEETOX_H295R_DOC: CeeTox H295R High-throughput Steroidogenesis Assay for DOC (AID 2283439; active means hit-call score of the fitted dose curve at least 0.9, where 1 is the maximum; inactive means score below 0.9); conditions: actives raise or lower the signal
Outline: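 H295R cells prestimulated 48 h with 10 uM forskolin, then exposed 48 h to test chemical (0.1% DMSO final). Medium 11-deoxycorticosterone measured by HPLC-MS/MS after MTBE extraction; bidirectional fit vs DMSO, viability checked by MTT in same wells.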

[7] = CEETOX_H295R_PROG: CeeTox H295R High-throughput Steroidogenesis Assay for Progesterone (PROG) (AID 2283442; active means hit-call score of the fitted dose curve at least 0.9, where 1 is the maximum; inactive means score below 0.9); conditions: actives raise or lower the signal
Outline: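 Measured analyte is progesterone secreted by H295R cells at 48 h of chemical treatment, following 10 uM forskolin priming. Quantitation used HPLC-MS/MS against a 7-point standard curve; cytotoxicity was checked by MTT absorbance.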

[8] = target: Estrogen receptor beta (Homo sapiens) (UniProt Q92731); assay: OT_ER_ERbERb_1440: Odyssey Thera (OT) 24-hour HEK293T Protein-Complementation Assay for Estrogen Receptor-beta/-beta Homodimer (AID 2283380);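 further: fluorescence gain from ER beta LBD homodimer complementation read by laser scanning cytometry; scored as signal increase over DMSO baseline for both agonists and antagonists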
Outline: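 HEK293T cells stably expressing human ER-beta LBD (aa 310-547) PCA homodimer pair, dosed 24 h; formaldehyde-fixed, Draq5-stained. Readout: increase in nuclear (agonist) or nuclear plus cytoplasmic (antagonist) fluorescence intensity versus DMSO, gain-of-signal fitting.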

[9] = target: Estrogen receptor (Homo sapiens) (UniProt P03372); assay: OT_ERa_GFPERaERE_0120: Odyssey Thera (OT) 2-hour HeLa Transcription Induction Assay for Estrogen Receptor (AID 2283382)
Outline: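 HeLa cells were dosed for 2 h, then GFP reporter induction was quantified by fluorescence microscopy with high-content image analysis. Gain of signal fitted against DMSO baseline.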

[10] = target: Retinoic acid receptor RXR-alpha (Homo sapiens) (UniProt P19793); assay: OT_NURR1_NURR1RXRa_0480: Odyssey Thera (OT) 8-hour HEK293T Protein Complementation Assay for Nurr1/retinoid X receptor (RXR) (AID 2283385)
Outline: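 HEK293T cells expressing Nurr1 and RXRα fused to reporter fragments (protein-fragment complementation); fluorescence measured 8 h after dosing. Gain of signal fitted relative to DMSO.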

[11] = target: Peroxisome proliferator-activated receptor gamma (Homo sapiens) (UniProt P37231); assay: OT_PPARg_PPARgSRC1_1440: Odyssey Thera (OT) 24-hour Protein-Complementation Assay for Peroxisome Proliferator-activated Receptor Gamma/ SRC-1 Co-activator (AID 2283388)
Outline: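 Cells carrying the PPARg/SRC-1 fragment-complementation reporter receive compound for 24 hours, are fixed and counterstained with Draq5, then imaged. Increased nuclear relative to cytoplasmic YFP fluorescence above DMSO baseline indicates binding activity.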

[12] = target: Peroxisome proliferator-activated receptor gamma (Homo sapiens) (UniProt P37231); assay: OT_PPARg_PPARgSRC1_0480: Odyssey Thera (OT) 8-hour Protein-Complementation Assay for Peroxisome Proliferator-activated Receptor Gamma / SRC-1 Co-activator (AID 2283387);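 further: nuclear to cytoplasmic split Venus YFP fluorescence ratio reporting PPARg SRC-1 interaction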
Outline: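 HEK293T transiently transfected with PPARg and SRC-1 fused to Venus YFP fragments, compounds 8 h at 37C. Fixed, Draq5-stained cells imaged; nuclear/cytoplasmic 488 nm fluorescence ratio over at least 350 cells per image; gain fitted versus DMSO.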

[13] = target: Retinoic acid receptor RXR-alpha (Homo sapiens) (UniProt P19793); assay: OT_NURR1_NURR1RXRa_1440: Odyssey Thera (OT) 24-hour HEK293T Protein Complementation Assay for Nurr1/retinoid X receptor (RXR) (AID 2283386)
Outline: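 HEK293T protein-fragment complementation of Nurr1 and RXRα fused to reporter fragments; compounds 24 h. Fluorescence gain from reconstituted reporter fitted versus DMSO.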

[14] = target: Estrogen receptor (Homo sapiens) (UniProt P03372); assay: OT_ERa_GFPERaERE_0480: Odyssey Thera (OT) 8-hour HeLa Transcription Induction Assay for Estrogen Receptor (AID 2283381; active means hit-call score of the fitted dose curve at least 0.9, where 1 is the maximum; inactive means score below 0.9)
Outline: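 HeLa cells expressing GFP reporter under estrogen response element, imaged 8 h after dosing. GFP induction quantified by high-content fluorescence microscopy image analysis; gain of signal fitted versus DMSO.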

[15] = target: Bile acid receptor (Homo sapiens) (UniProt Q96RI1); assay: OT_FXR_FXRSRC1_0480: Odyssey Thera (OT) 8-hour HEK293T Protein-Complementation Assay for Farnesoid X receptor/SRC-1 Co-activator (AID 2283383)
Outline: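 HEK293T protein-fragment complementation assay: FXR and SRC-1 coactivator are fused to reporter fragments, and their interaction restores a fluorescent reporter. Readout was taken 8 h after dosing, with gain of signal fit relative to DMSO.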

[16] = read-out: Tumor necrosis factor receptor superfamily member 6 (Homo sapiens) (UniProt P25445); assay: LTEA_HepaRG_FAS: Life Technologies and Expression Analysis (LTEA) Assay for Fas cell surface death receptor (FAS) using HepaRG (AID 2283447; active means hit-call score of the fitted dose curve at least 0.9, where 1 is the maximum; inactive means score below 0.9); conditions: mRNA level, 48 h; actives raise or lower the signal
Outline: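 Differentiated human HepaRG cells, pre-cultured 48 h, were exposed in duplicate for 48 h to 8-point half-log concentrations (top 100 uM, 0.5% DMSO) in serum-free induction medium; FAS mRNA measured by qRT-PCR, normalized to ACTB/GAPDH/POLR2A, bidirectional fit versus DMSO.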

[17] = read-out: Fatty acid synthase (Homo sapiens) (UniProt P49327); assay: LTEA_HepaRG_FASN: Life Technologies and Expression Analysis (LTEA) Assay for Fatty Acid Synthase (FASN) using HepaRG (AID 2283448; active means hit-call score of the fitted dose curve at least 0.9, where 1 is the maximum; inactive means score below 0.9); conditions: mRNA level, 48 h; actives raise or lower the signal
Outline: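 Differentiated HepaRG cells in serum-free induction medium exposed 48 h in duplicate to eight half-log concentrations, top 100 uM, 0.5% DMSO. FASN mRNA by qRT-PCR normalised to ACTB, GAPDH, POLR2A; bidirectional fit versus DMSO.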

Measured: AC50

Sequence of Peroxisome proliferator-activated receptor gamma (Homo sapiens) (P37231 whole entry, looked up, the tested form may be a part): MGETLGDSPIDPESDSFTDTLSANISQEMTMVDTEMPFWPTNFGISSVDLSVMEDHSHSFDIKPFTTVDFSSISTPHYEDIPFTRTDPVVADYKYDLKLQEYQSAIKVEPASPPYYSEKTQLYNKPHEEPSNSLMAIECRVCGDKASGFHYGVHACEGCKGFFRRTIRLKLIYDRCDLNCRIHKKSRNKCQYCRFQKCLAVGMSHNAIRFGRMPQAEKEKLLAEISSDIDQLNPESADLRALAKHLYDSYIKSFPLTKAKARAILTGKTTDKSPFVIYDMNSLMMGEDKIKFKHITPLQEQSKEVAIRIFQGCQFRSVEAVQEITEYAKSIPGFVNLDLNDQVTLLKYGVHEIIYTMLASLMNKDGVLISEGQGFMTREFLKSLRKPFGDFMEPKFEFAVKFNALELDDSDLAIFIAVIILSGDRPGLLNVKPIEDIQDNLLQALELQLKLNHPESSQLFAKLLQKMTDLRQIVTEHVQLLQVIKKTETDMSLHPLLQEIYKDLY
Sequence of Estrogen receptor beta (Homo sapiens) (Q92731 whole entry, looked up, the tested form may be a part): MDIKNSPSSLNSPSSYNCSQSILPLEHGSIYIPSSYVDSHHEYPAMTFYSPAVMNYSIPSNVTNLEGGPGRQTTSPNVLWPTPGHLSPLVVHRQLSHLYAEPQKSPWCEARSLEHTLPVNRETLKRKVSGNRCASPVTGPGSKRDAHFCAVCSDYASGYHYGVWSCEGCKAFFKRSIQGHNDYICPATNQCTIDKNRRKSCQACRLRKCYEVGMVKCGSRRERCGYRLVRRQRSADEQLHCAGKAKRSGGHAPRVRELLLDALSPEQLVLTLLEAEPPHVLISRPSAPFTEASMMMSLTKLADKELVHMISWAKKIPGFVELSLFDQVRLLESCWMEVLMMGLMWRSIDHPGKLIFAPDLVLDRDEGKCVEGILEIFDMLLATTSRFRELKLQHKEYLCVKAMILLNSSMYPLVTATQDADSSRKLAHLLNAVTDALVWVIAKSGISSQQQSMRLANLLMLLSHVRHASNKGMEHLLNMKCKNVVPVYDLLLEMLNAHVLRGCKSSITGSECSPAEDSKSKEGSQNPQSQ
Sequence of Retinoic acid receptor RXR-alpha (Homo sapiens) (P19793 whole entry, looked up, the tested form may be a part): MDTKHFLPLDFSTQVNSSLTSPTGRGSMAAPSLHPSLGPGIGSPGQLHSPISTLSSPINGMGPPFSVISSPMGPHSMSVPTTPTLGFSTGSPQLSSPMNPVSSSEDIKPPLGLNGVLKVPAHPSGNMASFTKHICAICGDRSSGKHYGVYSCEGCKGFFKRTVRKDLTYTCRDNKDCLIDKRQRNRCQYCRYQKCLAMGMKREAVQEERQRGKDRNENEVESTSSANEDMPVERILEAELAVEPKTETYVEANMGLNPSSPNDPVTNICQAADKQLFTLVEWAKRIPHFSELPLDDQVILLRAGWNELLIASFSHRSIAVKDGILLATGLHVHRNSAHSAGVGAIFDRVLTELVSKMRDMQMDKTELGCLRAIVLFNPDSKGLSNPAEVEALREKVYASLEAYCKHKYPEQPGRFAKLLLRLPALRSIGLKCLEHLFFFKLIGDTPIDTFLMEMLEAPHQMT
Sequence of Estrogen receptor (Homo sapiens) (P03372 whole entry, looked up): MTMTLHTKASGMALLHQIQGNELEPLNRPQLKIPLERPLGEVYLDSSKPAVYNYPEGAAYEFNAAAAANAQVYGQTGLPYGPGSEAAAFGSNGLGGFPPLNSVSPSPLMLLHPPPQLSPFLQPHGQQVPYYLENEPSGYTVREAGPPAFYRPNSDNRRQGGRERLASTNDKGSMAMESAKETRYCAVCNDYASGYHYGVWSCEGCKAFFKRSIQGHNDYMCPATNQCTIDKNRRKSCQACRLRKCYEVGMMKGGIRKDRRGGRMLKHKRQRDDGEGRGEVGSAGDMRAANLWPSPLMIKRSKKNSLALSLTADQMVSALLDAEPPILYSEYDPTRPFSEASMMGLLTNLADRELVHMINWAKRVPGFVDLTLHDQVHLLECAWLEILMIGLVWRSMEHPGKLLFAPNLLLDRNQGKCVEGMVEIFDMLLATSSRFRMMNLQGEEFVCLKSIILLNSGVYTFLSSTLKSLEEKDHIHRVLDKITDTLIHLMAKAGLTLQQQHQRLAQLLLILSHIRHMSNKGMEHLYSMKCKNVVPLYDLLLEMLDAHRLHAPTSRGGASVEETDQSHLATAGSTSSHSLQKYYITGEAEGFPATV
Sequence of Bile acid receptor (Homo sapiens) (Q96RI1 whole entry, looked up, the tested form may be a part): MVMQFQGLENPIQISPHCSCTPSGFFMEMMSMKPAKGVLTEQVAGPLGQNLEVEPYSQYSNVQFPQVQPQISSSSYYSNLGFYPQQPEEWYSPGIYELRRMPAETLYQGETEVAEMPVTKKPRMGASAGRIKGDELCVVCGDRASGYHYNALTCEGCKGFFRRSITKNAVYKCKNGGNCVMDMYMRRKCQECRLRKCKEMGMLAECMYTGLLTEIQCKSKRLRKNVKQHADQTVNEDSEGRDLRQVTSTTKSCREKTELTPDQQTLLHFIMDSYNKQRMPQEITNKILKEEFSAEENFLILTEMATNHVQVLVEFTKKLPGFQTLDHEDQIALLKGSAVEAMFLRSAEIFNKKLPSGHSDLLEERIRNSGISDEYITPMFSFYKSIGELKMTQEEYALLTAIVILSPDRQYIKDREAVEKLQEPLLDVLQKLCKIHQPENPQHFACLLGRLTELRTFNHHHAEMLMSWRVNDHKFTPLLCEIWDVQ
Sequence of Fatty acid synthase (Homo sapiens) (P49327 whole entry, looked up): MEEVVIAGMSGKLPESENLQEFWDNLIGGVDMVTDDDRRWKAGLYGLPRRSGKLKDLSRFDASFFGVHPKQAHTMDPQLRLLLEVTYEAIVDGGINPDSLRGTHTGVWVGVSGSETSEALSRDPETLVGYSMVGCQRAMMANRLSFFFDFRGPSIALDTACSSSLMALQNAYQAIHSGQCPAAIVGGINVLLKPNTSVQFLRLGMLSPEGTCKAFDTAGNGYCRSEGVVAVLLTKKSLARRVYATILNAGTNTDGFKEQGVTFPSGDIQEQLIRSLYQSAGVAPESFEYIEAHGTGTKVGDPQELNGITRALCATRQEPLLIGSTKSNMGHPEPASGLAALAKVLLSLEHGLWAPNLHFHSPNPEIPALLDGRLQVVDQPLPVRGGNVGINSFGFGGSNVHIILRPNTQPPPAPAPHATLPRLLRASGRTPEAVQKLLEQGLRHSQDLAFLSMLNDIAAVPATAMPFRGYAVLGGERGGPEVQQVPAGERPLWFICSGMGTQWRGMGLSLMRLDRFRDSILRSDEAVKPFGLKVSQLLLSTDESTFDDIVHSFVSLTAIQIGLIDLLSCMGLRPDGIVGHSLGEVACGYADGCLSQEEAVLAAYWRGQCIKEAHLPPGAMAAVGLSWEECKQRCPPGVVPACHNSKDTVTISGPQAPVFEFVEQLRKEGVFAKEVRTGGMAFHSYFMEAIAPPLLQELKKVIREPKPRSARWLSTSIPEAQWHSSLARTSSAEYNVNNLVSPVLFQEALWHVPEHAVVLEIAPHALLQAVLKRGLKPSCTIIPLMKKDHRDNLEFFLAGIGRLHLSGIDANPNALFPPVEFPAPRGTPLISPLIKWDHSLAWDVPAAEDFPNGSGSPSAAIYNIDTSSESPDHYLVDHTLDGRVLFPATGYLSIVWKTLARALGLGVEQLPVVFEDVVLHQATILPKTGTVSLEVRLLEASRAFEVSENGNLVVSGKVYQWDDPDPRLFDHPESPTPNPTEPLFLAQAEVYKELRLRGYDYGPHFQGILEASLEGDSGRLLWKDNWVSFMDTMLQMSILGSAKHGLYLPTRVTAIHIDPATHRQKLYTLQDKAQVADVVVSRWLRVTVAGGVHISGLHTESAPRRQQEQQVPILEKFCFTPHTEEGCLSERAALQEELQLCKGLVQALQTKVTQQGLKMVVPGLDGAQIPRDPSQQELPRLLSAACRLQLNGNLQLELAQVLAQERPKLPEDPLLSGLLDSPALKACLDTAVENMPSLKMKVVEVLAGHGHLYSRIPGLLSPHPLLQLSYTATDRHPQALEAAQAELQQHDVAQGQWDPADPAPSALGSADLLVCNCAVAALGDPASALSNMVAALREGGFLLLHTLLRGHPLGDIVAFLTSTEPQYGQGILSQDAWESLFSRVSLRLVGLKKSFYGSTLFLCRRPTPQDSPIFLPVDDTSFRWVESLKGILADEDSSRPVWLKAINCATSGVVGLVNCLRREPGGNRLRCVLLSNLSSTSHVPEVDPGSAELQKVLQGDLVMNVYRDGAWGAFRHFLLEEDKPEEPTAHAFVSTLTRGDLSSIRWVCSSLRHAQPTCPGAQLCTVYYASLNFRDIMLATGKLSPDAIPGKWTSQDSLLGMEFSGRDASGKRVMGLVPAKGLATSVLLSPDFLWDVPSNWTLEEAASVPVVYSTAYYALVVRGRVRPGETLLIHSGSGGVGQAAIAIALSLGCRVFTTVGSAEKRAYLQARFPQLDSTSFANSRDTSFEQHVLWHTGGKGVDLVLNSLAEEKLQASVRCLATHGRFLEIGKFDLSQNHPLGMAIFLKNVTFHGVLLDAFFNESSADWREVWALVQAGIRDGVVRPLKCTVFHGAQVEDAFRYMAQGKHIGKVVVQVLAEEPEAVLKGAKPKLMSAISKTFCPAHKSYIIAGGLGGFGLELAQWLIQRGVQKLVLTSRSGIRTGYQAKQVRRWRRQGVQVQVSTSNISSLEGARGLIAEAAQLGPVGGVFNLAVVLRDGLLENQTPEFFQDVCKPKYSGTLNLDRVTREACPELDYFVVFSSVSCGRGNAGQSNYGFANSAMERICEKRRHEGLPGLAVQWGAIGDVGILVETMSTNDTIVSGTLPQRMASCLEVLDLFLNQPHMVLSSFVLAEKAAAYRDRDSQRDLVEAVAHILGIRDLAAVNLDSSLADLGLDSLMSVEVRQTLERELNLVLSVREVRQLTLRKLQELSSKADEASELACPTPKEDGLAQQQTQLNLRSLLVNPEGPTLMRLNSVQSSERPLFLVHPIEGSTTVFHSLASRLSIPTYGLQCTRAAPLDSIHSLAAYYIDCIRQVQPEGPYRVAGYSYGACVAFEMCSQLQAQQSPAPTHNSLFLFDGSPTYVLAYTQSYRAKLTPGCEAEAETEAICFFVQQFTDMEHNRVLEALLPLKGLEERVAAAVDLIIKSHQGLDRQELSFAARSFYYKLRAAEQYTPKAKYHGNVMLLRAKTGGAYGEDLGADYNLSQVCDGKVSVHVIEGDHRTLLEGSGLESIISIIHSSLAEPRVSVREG

CC=CC(=O)C1=C(C)C=CCC1(C)C
inactive: [1] | [2] | [3] | [4] | [5] | [6] | [7]

CCCCCCCCCCO[C@@H]1O[C@H](CO)[C@@H](O)[C@H](O)[C@H]1O
inactive: [8] | [9] | [10] | [11]

C=CC(O)CCCCC (stereo not drawn)
inactive: [10] | [12] | [11]

CCCO[Si](OCCC)(OCCC)OCCC
inactive: [8] | [9] | [12] | [11]

C=CC(C)CCCC(C)(C)O (stereo not drawn)
inactive: [8] | [9] | [12] | [11]

CC1=CCC(=C(C)C)CC1
inactive: [9] | [10]
active: [13] 77.4 µM

CCCC(O)C(CC)CO (stereo not drawn)
inactive: [8] | [9] | [12] | [11]

OC[C@@H](O)[C@H](O)[C@@H](O)[C@@H](O)CO
inactive: [14] | [9] | [10] | [12] | [11]

CCCCCCCCCOS(=O)(=O)O
inactive: [9] | [12] | [11]

O=C(O)C1=NN(c2ccc(S(=O)(=O)O)cc2)C(=O)C1
inactive: [14] | [9] | [10] | [13] | [12] | [11]

CCCCCCCCCCCCOCCOS(=O)(=O)O
inactive: [10] | [12] | [11]
active: [9] 11 µM

C1=COCCC1
inactive: [9] | [15] | [10] | [12] | [11]

CC(=O)N(C)C
inactive: [14] | [9] | [12] | [11]

O=C(c1ccc(OCCN2CCCCC2)cc1)c1c(-c2ccc(O)cc2)sc2cc(O)ccc12
inactive: [10] | [12] | [11] | [1] | [4] | [5] | [6] | [7] | [16] | [17]
active: [10] 11.9 µM | [2] 0.35 µM

C=C(C)C(=O)OCCC(C)OC(=O)C(=C)C (stereo not drawn)
inactive: [14] | [9] | [10] | [13] | [12] | [11]

CC(=N[Si](C)(C)C)O[Si](C)(C)C
inactive: [1] | [2] | [3] | [4] | [5] | [6] | [7]

O=Cc1ccccc1O
inactive: [14] | [9] | [12] | [11]

CC(=O)OC(C)(C)C1CC=C(C)CC1 (stereo not drawn)
inactive: [9] | [12] | [11]

— PubChem BioAssay (EPA / NIEHS)
